# The full ranking holds about 33,000 sequences; the median of “E-score (-0.5 to 0.5)” is about -0.012, and the highest 2% start at about 0.27. Only a selection was taken, and the highest values are over-represented in it overall.
# Biological target: T1, Vhr1 (UniProt P40522)
# T1 sequence: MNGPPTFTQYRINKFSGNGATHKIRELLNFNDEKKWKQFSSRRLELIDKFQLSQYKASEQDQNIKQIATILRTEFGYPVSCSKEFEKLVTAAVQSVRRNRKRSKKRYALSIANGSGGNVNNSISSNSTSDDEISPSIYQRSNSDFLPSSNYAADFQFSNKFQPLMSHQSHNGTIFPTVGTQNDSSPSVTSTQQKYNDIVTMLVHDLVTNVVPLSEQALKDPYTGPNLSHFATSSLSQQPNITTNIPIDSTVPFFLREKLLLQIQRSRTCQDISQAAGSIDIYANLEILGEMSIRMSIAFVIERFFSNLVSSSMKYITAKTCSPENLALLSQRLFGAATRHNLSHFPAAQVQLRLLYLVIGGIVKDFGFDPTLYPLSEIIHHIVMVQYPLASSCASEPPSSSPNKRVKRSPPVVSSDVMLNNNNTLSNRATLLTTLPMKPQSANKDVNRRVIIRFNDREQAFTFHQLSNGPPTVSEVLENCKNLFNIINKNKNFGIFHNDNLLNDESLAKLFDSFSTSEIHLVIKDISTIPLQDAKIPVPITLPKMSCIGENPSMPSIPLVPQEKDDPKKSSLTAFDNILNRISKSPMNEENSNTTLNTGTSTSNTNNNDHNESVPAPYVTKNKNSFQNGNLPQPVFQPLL
# Test: PBM E-score (8-mer binding enrichment) (E-score (-0.5 to 0.5)); higher = stronger / more preferred TF binding
# Details: protein concentration: 200 nM; construct: GST-full length
# Protocol: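 Universal 'all 10-mer' protein binding microarrays (Agilent AMADID 015681) probed with GST-tagged S. cerevisiae TFs (full-length or DBD) made by in vitro transcription/translation (PURExpress), about 100-200 nM. Bound TF was detected with fluorescent anti-GST. Each ungapped 8-mer (which stands for itself and its reverse complement) is scored by the PBM enrichment score (E-score), a modified Wilcoxon-Mann-Whitney statistic from -0.5 to +0.5, computed with the Universal PBM Analysis Suite. Scale: above 0.35 generally sequence-specific binding.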
row,Sequence,PBM E-score
1,AACTACTA,0.078
2,GTTGACTA,0.261
3,ATAATATA,0.3
4,GCACACAC,0.178
5,CACTAATC,0.19
6,GCTGGTAA,-0.148
7,ACACTATA,0.152
8,ATGACTTA,0.349
9,AAGGAGTC,0.203
10,GCGGGTCC,-0.00354
11,ATATCTGC,0.104
12,GCTCATAC,-0.135
13,ATGGTTCG,0.224
14,GTCTTCAC,-0.058
15,AGTGATTA,0.216
16,GAGAGTCA,0.43
17,GACTATGA,0.289
18,CGGAGTAC,0.0632
19,AACGGTCC,-0.263
20,AGGGTGGC,0.173
21,AATCATAT,0.296
22,CTTGATTA,0.0605
23,ACCATGAC,0.307
24,CAACCCGC,0.272
25,CCACGAAC,0.101

row,Sequence,PBM E-score
1,ACTCACAT,0.286
2,ATGATGAG,0.196
3,CCCGCCCC,0.329
4,ATCAGGTA,0.193
5,ATCGTGAC,0.113
6,GAGGTATA,0.113
7,CATCACAA,0.0244
8,AGATTGGA,-0.0483
9,ACTCCCTA,0.063
10,AACACACA,0.33
11,CAGTCACC,0.307
12,GGCCATAC,0.0276
13,CCCCCTCG,-0.242
14,ATATCTTC,0.11
15,CTCACCTA,0.103
16,AGATCACC,-0.0605
17,CTACTCCA,-0.0498
18,CGTCGACG,0.161
19,AGAGCGCC,-0.134
20,GCGAGACC,-0.049
21,ACGGTAAC,0.0764
22,CAATCAAA,-0.008
23,CAACCTCC,0.0131
24,CCTGTGCA,-0.0814
25,AAAGAGTC,0.0469

row,Sequence,PBM E-score
1,GGGAATAA,-0.0372
2,CCAATCAC,0.179
3,CAGCAGCG,-0.0154
4,GGACTAAA,-0.248
5,ATCGTCTA,0.0131
6,ACTCAGCG,0.133
7,GCTCACAC,0.148
8,ACTCATGA,0.369
9,CTAGTCAA,0.124
10,GTCTGTAA,-0.0248
11,CATGACAA,0.0092
12,AACTGAAT,0.00051
13,CTAGCCTA,-0.153
14,CCAATGGG,-0.103
15,ATCTGATA,0.0202
16,GGCCACTA,-0.00131
17,GGGGGTGA,0.132
18,AGCGAGTA,0.119
19,ACCACCCC,0.112
20,CTAAAACA,-0.0504
21,AAGTCATA,0.316
22,ATCTTCTG,-0.113
23,ACTCCCTG,0.276
24,AAGACTAC,0.122
25,AACGAGTT,-0.117

row,Sequence,PBM E-score
1,ACATAGAC,0.0646
2,GTCCTTAA,-0.00154
3,CTAAGAAA,-0.112
4,ACGACTGA,0.123
5,GCCTAACA,0.026
6,ATTGTGGG,0.156
7,CTCAGACC,-0.00267
8,CCCCACCA,0.0983
9,ACTCATAA,0.164
10,AACCAGAC,-0.00075
11,CAAACGAG,0.0174
12,GGTGACTA,0.44
13,GAGTAACC,0.106
14,GCCACACC,0.134
15,TCTGCCCA,-0.179
16,CCACAGCA,0.088
17,GCTATATA,0.0669
18,CACTAACA,0.177
19,ACCGATTC,-0.0343
20,ACATGAGG,-0.0901
21,GACTCGTA,0.327
22,GCGTGGCA,-0.22
23,ATGTGTTA,0.195
24,GCGACTTA,-0.104
25,AGGGAGTG,0.042

row,Sequence,PBM E-score
1,CGGAACCA,0.343
2,ACACTTAG,0.00688
3,CAGATCAG,-0.112
4,CTTCTTAC,-0.221
5,CTATAGGC,-0.243
6,GGTAATCA,0.288
7,ATTTACAA,-0.101
8,GTGATTCA,0.408
9,AATCCACC,0.154
10,GCTGGCGA,-0.0575
11,ATCATGGA,0.22
12,ATAGTCAA,0.165
13,AAGTCATG,0.41
14,CCTATCTA,-0.245
15,CGTACCCA,0.16
16,GCATAACA,-0.116
17,AGTCGCGC,0.374
18,AGGACTCA,0.376
19,ACTCACCA,0.378
20,CATATCGG,0.0424
21,GTTTCCTA,-0.206
22,TATGGAGA,-0.137
23,CATCGATG,0.302
24,AAAAGCGC,-0.137
25,CCTGAGTA,0.205

row,Sequence,PBM E-score
1,CTGATTAA,0.191
2,GGAGTCAA,0.354
3,ACCCAGGT,0.0206
4,CGACTCCC,0.321
5,GCATCACC,-0.0259
6,GAATTTGC,-0.0954
7,AACAGTCA,0.192
8,CACAGACC,0.307
9,ATCACACG,0.102
10,AATGACTG,0.271
11,CAACTTGG,0.0538
12,TCTGGTCA,0.0764
13,AAGAAAGC,-0.174
14,CCAAATCG,-0.166
15,CGCACACA,0.134
16,CAGTCGGA,0.0502
17,ACTCAGTA,0.281
18,CCGTGCCG,-0.00022
19,AGCCACAT,0.22
20,ACCCAGGA,-0.00244
21,CCCCGCCA,0.398
22,GCCATAGC,-0.0742
23,CATATCAG,-0.0382
24,CCAGTCGC,0.13
25,AAATCACC,0.312

row,Sequence,PBM E-score
1,ACCCTCCC,0.307
2,GCTGAGTA,0.0378
3,ACCCATAC,0.222
4,ACACACTG,0.163
5,CAAGTGAC,-0.00136
6,AGAAGATG,-0.183
7,AAGGCAGC,-0.132
8,ACGAACCC,-0.119
9,ACACTGCC,0.281
10,ACAGAGTG,0.0123
11,CCCATTCG,0.00579
12,ACGTTGCA,-0.0853
13,CTGAGTGC,0.0204
14,CGACTCCA,0.4
15,ACTCATCC,0.412
16,ACCCATGA,0.287
17,AGGTCATA,0.0299
18,ATGTGCGC,-0.0331
19,AGTCACAA,0.391
20,GGACTATA,0.0737
21,GGTCAGCA,0.15
22,AACTCAGC,-0.023
23,CAAGATAA,0.0275
24,ACAGAGTC,0.296
